# Test results published in the supplement of paper PMC13380429.
# Unmarked numbers belong to inactive results.
# Tested on: Vero E6 infected with SARS-CoV-2
# Assay: SARS-CoV-2 infection rate relative to infected DMSO; higher = more infection, active = 60 or less
# Settings: 24 h
row,Structure (SMILES),SARS-CoV-2 infection rate
1,CCN1C[C@]2(COC(=O)c3ccccc3N3C(=O)C[C@H](C)C3=O)CC[C@H](OC)[C@@]34[C@@H]5C[C@H]6[C@H](OC)[C@@H]5[C@](O)(C[C@@H]6OC)[C@](O)([C@@H](OC)[C@H]23)[C@@H]14 [methyllycaconitine] (10 µM),110%
2,C#C[C@]1(O)CC[C@H]2[C@@H]3CCC4=CC(=O)CC[C@@H]4[C@H]3CC[C@@]21CC [norgestrel] (10 µM),102%
3,O=C(Nc1cc(Cl)cc(Cl)c1O)c1c(O)c(Cl)cc(Cl)c1Cl [oxyclozanide] (10 µM),113%
4,O=C(Cc1ccccc1)Nc1nc2ccc(Cl)cc2c2nc(-c3ccco3)nn12 (10 µM),110%
5,CC(C)(C)NCC(O)c1ccccc1Cl (centres undefined) [tulobuterol] (10 µM),115%
6,OC[C@H]1O[C@@H](Oc2cc3c(O)cc(O)cc3[o+]c2-c2ccc(O)c(O)c2)[C@H](O)[C@@H](O)[C@@H]1O [kuromanin] (10 µM),110%
7,CC(C)Oc1cccc(CC(=O)N2CCC[C@](CC[N+]34CCC(c5ccccc5)(CC3)CC4)(c3ccc(Cl)c(Cl)c3)C2)c1 (10 µM),110%
8,c1cc(CN2CCCNCCNCCCNCC2)ccc1CN1CCCNCCNCCCNCC1 [plerixafor] (10 µM),95.5%
9,CO[C@H]1/C=C/O[C@@]2(C)Oc3c(C)c(O)c4c(O)c(cc(O)c4c3C2=O)NC(=O)/C(C)=C\C=C\[C@H](C)[C@H](O)[C@@H](C)[C@@H](O)[C@@H](C)[C@H](OC(C)=O)[C@@H]1C [rifamycin-sv] (10 µM),94.2%
